About 8,800 targets were measured; listed, in parts, are those with a hit and a random draw of the rest. About 0.5% of all pairs of compound and target were hits. A number with no mark means an inactive call.
Experiments:
Experiment in all cases: log2 fold change, soluble protein after heating vs DMSO (PISA); higher = thermal stabilisation; K562 lysate, 10 uM; active = over 0.2 and 3.5 SD of the protein, either way, in both replicates (recomputed)
erlotinib = compound: C#Cc1cccc(Nc2ncnc3cc(OCCOC)c(OCCOC)cc23)c1 [erlotinib]
Outline: (§1)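 Soluble protein was defined as the supernatant remaining after 21,000xg for 90 min, following pooling of heated aliquots and adjustment to 0.5% NP-40 at 4°C. Before that, crude K562 extract at 1 mg/mL protein in PBS pH 7.4 with 1 mM MgCl2 was treated with 10 μM compound for 30 min and heated for 3 min across 48°C-58°C. Quantification used TMTpro 16plex LC-MS/MS with channel sums equalised, and values are log-two fold changes in thermal stability relative to solvent controls from duplicates.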

[1] = compound: C1=CC(=CC=C1C2=NC3=C(N2)C=C(C=C3)C(=O)N)OC4=CC=C(C=C4)Cl
Outline: as §1

[2] = compound: C1=CC2=NC=CN=C2C=C1/C=C/3\C(=O)NC(=O)S3
Outline: as §1

[3] = compound: C1=CC=C(C=C1)C2=NC(=C(N2)C3=CC=NC=C3)C4=CC(=C(C=C4)Cl)O
Outline: as §1

IRAK-1-4 Inhibitor I = compound: C1COCCN1CCN2C3=CC=CC=C3N=C2NC(=O)C4=CC(=CC=C4)[N+](=O)[O-] [IRAK-1-4 Inhibitor I]
Outline: as §1

[4] = compound: C/C(=N\NC(=O)C1=CC(=CC=C1)S(=O)(=O)N2CCOCC2)/C3=C(C=CC(=C3)Cl)O
Outline: as §1

[5] = compound: C1=CC2=C(C=CC(=C2)/C=C\3/C(=O)NC(=NCC4=CC=CS4)S3)N=C1
Outline: as §1

[6] = compound: C1=CC=C2C(=C1)C3=NNC4=CC=CC(=C43)C2=O
Outline: as §1

[7] = compound: C1CCN(C1)C(=O)NC2=CC=CC(=C2)NC3=NC=C(C(=N3)NCCC4=CN=CN4)Br
Outline: as §1

[8] = compound: C1CN(CCC1(CC2=CC=C(C=C2)Cl)N)C3=NC=NC4=C3C=CN4
Outline: as §1

Target: KIF21A (UniProt H0YI78)
- log2 fold change (erlotinib): -0.064
- log2 fold change [1]: 0.088
- log2 fold change [2]: -0.015

Target: MRPL22 (UniProt Q9NWU5)
- log2 fold change (erlotinib): -0.424 (active)
- log2 fold change [1]: -0.074
- log2 fold change [3]: 0.006
- log2 fold change (IRAK-1-4 Inhibitor I): -0.01

Target: LRP1 (UniProt Q07954)
- log2 fold change [4]: 0.266
- log2 fold change [5]: -0.092
- log2 fold change [6]: -0.211
- log2 fold change [7]: -0.196
- log2 fold change [8]: -0.055

Target: KIF3C (UniProt O14782)
- log2 fold change (erlotinib): 0.389
- log2 fold change [4]: 0.05
- log2 fold change [1]: -0.082
- log2 fold change [5]: -0.116
- log2 fold change [3]: 0.025
- log2 fold change [6]: -0.117
- log2 fold change [7]: 0.158
- log2 fold change [8]: 0.146
- log2 fold change (IRAK-1-4 Inhibitor I): -0.023

Target: MRC2 (UniProt Q9UBG0)
- log2 fold change (erlotinib): -0.225
- log2 fold change [1]: 0.031
- log2 fold change [7]: 0.011
- log2 fold change [8]: 0.061

Target: LSM11 (UniProt P83369)
- log2 fold change (erlotinib): 0.104
- log2 fold change [4]: 0.262
- log2 fold change [1]: 0.065
- log2 fold change [5]: -0.056
- log2 fold change [6]: -0.044
- log2 fold change [7]: -0.029
- log2 fold change [8]: -0.055

Target: KIF18B (UniProt Q86Y91)
- log2 fold change [7]: -0.117
- log2 fold change [8]: 0.033

Target: MRPL30 isoform 2 (UniProt Q8TCC3)
- log2 fold change (erlotinib): -0.004
- log2 fold change [1]: -0.01
- log2 fold change [2]: -0.037
- log2 fold change [3]: -0.03
- log2 fold change [7]: 0.067
- log2 fold change [8]: 0.015
- log2 fold change (IRAK-1-4 Inhibitor I): 0.015

Target: MAP3K6 (UniProt O95382)
- log2 fold change [4]: 0.05
- log2 fold change [5]: 0.183
- log2 fold change [6]: 0.487
- log2 fold change [7]: 0.033
- log2 fold change [8]: -0.008

Target: LRRC7 (UniProt Q96NW7)
- log2 fold change [4]: 0.042
- log2 fold change [5]: -0.493 (active)
- log2 fold change [2]: -0.108
- log2 fold change [3]: 0.065
- log2 fold change [6]: 0.038
- log2 fold change [7]: 0.02
- log2 fold change [8]: 0.067
- log2 fold change (IRAK-1-4 Inhibitor I): 0.048

Target: LRRIQ1 (UniProt Q96JM4)
UniProt Q96JM4, sequence (Q96JM4 whole entry, looked up): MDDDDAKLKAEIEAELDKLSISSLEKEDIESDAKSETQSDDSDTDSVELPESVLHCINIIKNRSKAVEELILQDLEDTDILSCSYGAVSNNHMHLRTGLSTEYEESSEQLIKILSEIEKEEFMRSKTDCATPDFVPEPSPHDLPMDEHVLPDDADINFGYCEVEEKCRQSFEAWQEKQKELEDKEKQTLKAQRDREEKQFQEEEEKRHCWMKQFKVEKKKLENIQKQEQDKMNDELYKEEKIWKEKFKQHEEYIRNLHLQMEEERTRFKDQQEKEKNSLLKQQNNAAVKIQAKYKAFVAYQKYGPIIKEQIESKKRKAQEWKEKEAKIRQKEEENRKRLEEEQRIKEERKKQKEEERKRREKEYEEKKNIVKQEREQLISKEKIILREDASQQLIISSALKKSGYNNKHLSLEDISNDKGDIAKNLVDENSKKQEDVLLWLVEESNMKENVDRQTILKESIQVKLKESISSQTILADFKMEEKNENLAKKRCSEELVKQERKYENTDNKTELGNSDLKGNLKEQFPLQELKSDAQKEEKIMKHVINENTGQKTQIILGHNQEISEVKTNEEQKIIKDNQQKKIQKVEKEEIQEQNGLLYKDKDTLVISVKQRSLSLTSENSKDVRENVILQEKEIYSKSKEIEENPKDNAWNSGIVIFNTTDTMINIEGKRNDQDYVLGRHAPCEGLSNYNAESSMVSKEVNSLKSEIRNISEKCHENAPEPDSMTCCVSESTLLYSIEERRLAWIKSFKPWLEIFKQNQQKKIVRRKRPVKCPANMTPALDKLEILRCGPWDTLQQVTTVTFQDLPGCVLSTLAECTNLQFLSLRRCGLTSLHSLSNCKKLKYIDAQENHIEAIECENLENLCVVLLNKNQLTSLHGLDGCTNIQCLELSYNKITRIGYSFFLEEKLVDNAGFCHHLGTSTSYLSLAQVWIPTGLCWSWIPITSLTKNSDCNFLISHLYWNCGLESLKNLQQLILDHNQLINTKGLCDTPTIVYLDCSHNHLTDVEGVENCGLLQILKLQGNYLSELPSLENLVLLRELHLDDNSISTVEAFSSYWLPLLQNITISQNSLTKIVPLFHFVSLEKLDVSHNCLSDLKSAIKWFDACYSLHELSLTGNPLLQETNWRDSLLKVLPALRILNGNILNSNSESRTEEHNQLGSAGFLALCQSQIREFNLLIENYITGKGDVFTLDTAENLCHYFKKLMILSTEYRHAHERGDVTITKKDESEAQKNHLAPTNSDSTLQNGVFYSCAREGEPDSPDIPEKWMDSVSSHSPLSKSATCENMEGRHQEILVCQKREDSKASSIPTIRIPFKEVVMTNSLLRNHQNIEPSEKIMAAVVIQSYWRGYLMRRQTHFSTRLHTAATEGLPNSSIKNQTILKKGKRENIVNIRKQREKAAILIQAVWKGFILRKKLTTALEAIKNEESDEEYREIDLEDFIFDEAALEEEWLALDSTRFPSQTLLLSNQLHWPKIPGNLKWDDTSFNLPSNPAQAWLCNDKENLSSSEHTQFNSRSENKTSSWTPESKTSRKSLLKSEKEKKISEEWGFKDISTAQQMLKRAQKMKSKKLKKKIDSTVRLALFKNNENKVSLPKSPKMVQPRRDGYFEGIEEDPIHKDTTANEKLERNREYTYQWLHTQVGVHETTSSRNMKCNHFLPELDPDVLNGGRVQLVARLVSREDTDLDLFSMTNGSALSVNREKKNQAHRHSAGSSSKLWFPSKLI
- log2 fold change [4]: 0.038
- log2 fold change [5]: -0.003
- log2 fold change [3]: 0.041
- log2 fold change [6]: -0.003
- log2 fold change (IRAK-1-4 Inhibitor I): -0.083

Target: MCUB (UniProt Q9NWR8)
- log2 fold change (erlotinib): 0.048
- log2 fold change [1]: -0.069
- log2 fold change [2]: 0.209
- log2 fold change [3]: 0.048
- log2 fold change (IRAK-1-4 Inhibitor I): -0.12

Target: MED25 isoform 3 (UniProt Q71SY5)
UniProt Q71SY5, sequence (Q71SY5 whole entry, looked up): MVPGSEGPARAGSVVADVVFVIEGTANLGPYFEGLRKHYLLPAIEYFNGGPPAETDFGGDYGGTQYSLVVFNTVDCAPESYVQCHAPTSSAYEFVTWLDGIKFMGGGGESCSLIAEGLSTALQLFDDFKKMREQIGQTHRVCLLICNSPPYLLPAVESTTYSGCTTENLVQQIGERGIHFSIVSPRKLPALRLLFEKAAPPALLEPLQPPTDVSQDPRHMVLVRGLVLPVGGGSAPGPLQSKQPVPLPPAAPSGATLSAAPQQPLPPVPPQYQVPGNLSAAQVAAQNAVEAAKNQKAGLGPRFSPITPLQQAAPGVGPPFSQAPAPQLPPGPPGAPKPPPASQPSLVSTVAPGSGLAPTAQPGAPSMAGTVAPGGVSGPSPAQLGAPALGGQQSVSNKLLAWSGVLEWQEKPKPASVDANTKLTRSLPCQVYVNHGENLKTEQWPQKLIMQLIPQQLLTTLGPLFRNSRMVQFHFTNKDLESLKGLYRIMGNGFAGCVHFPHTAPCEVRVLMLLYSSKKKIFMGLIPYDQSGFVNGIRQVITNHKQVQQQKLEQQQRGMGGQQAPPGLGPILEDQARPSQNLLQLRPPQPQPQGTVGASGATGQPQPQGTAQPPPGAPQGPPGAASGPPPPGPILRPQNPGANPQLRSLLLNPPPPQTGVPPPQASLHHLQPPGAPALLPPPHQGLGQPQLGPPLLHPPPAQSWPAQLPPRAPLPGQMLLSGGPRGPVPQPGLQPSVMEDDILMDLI
- log2 fold change (erlotinib): 0.092
- log2 fold change [1]: 0.01
- log2 fold change [2]: -0.062
- log2 fold change [3]: -0.006
- log2 fold change [7]: 0.06
- log2 fold change [8]: 0.073
- log2 fold change (IRAK-1-4 Inhibitor I): 0.073

Target: MRPL27 (UniProt Q9P0M9)
- log2 fold change (erlotinib): -0.072
- log2 fold change [1]: 0.068
- log2 fold change [2]: -0.019
- log2 fold change [3]: 0.056
- log2 fold change [7]: 0.023
- log2 fold change [8]: 0.019
- log2 fold change (IRAK-1-4 Inhibitor I): -0.044

Target: LY6E (UniProt Q16553)
- log2 fold change [4]: -0.095
- log2 fold change [5]: 0.049
- log2 fold change [2]: -0.033
- log2 fold change [6]: -0.27
- log2 fold change [7]: -0.02
- log2 fold change [8]: 0.025

Target: KRAS (UniProt P01116)
- log2 fold change (erlotinib): -0.112
- log2 fold change [4]: 0.033
- log2 fold change [1]: 0.069
- log2 fold change [5]: -0.052
- log2 fold change [3]: -0.036
- log2 fold change [6]: -0.041
- log2 fold change [7]: -0.021
- log2 fold change [8]: -0.008
- log2 fold change (IRAK-1-4 Inhibitor I): 0.007

Target: LRIF1 (UniProt Q5T3J3)
- log2 fold change (erlotinib): -0.015
- log2 fold change [4]: 0.11
- log2 fold change [1]: 0.046
- log2 fold change [5]: -0.301 (active)
- log2 fold change [3]: 0
- log2 fold change [6]: 0.1
- log2 fold change [7]: -0.031
- log2 fold change [8]: -0.009
- log2 fold change (IRAK-1-4 Inhibitor I): -0.02

Target: MEX3A (UniProt A1L020)
UniProt A1L020, sequence (A1L020 whole entry, looked up): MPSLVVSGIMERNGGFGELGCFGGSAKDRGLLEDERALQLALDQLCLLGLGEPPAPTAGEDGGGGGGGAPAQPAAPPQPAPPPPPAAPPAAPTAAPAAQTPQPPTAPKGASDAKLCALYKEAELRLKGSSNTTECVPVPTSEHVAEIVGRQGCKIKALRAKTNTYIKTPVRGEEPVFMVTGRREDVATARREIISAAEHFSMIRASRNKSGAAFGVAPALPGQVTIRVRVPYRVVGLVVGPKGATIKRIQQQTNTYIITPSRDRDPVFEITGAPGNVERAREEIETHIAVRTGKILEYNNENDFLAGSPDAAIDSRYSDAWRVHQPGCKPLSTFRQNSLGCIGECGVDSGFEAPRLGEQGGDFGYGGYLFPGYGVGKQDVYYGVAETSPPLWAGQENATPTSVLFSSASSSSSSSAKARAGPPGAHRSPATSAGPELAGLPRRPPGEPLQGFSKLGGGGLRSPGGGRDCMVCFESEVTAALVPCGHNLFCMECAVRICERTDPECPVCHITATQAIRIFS
- log2 fold change [4]: 0.108
- log2 fold change [5]: -0.108
- log2 fold change [3]: -0.007
- log2 fold change [6]: -0.29
- log2 fold change (IRAK-1-4 Inhibitor I): 0.168

Target: MAN2B2 (UniProt Q9Y2E5)
- log2 fold change (erlotinib): 0.006
- log2 fold change [1]: -0.019
- log2 fold change [2]: -0.003
- log2 fold change [3]: -0.035
- log2 fold change [7]: -0.01
- log2 fold change [8]: 0.045
- log2 fold change (IRAK-1-4 Inhibitor I): 0.009

Target: MAPK7 (UniProt Q13164)
- log2 fold change (erlotinib): -0.1
- log2 fold change [1]: 0.012
- log2 fold change [7]: -0.057
- log2 fold change [8]: 0.032

Target: KRAS isoform 2 (UniProt P01116)
- log2 fold change (erlotinib): -0.038
- log2 fold change [1]: 0.087
- log2 fold change [3]: -0.071
- log2 fold change [7]: -0.044
- log2 fold change [8]: 0.015
- log2 fold change (IRAK-1-4 Inhibitor I): 0.033

Target: METTL21A (UniProt Q8WXB1)
- log2 fold change (erlotinib): -0.074
- log2 fold change [1]: -0.011
- log2 fold change [2]: 0.019
- log2 fold change [3]: -0.027
- log2 fold change (IRAK-1-4 Inhibitor I): -0.04

Target: KMT2B (UniProt Q9UMN6)
- log2 fold change (erlotinib): -0.494
- log2 fold change [1]: -0.226
- log2 fold change [7]: -0.028
- log2 fold change [8]: -0.015

Target: LRRC9 (UniProt Q6ZRR7)
- log2 fold change [4]: -0.037
- log2 fold change [5]: 0.02
- log2 fold change [6]: -0.01
- log2 fold change [7]: -0.044
- log2 fold change [8]: -0.07

Target: MED28 (UniProt Q9H204)
UniProt Q9H204, sequence (Q9H204 whole entry, looked up): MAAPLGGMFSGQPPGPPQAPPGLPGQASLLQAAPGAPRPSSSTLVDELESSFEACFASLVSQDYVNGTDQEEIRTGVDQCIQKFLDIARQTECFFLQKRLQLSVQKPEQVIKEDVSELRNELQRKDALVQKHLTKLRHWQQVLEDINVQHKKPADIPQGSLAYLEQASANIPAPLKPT
- log2 fold change (erlotinib): 0.057
- log2 fold change [1]: 0.039
- log2 fold change [3]: 0.045
- log2 fold change (IRAK-1-4 Inhibitor I): -0.012

Target: LEPROT (UniProt O15243)
- log2 fold change (erlotinib): 0.176
- log2 fold change [1]: -0.116
- log2 fold change [2]: -0.02
- log2 fold change [3]: -0.064
- log2 fold change [7]: 0.122
- log2 fold change [8]: 0.045
- log2 fold change (IRAK-1-4 Inhibitor I): -0.036

Target: LRPPRC (UniProt H7C3W8)
- log2 fold change [4]: -0.13
- log2 fold change [5]: -0.053
- log2 fold change [6]: -0.3

Target: MEGF8 (UniProt Q7Z7M0)
- log2 fold change (erlotinib): 0.045
- log2 fold change [1]: 0.016
- log2 fold change [2]: 0.013
- log2 fold change [3]: 0.075
- log2 fold change [7]: -0.116
- log2 fold change [8]: 0.071
- log2 fold change (IRAK-1-4 Inhibitor I): -0.36 (active)

Target: LIMK1 (UniProt P53667)
UniProt P53667, sequence (P53667 whole entry, looked up): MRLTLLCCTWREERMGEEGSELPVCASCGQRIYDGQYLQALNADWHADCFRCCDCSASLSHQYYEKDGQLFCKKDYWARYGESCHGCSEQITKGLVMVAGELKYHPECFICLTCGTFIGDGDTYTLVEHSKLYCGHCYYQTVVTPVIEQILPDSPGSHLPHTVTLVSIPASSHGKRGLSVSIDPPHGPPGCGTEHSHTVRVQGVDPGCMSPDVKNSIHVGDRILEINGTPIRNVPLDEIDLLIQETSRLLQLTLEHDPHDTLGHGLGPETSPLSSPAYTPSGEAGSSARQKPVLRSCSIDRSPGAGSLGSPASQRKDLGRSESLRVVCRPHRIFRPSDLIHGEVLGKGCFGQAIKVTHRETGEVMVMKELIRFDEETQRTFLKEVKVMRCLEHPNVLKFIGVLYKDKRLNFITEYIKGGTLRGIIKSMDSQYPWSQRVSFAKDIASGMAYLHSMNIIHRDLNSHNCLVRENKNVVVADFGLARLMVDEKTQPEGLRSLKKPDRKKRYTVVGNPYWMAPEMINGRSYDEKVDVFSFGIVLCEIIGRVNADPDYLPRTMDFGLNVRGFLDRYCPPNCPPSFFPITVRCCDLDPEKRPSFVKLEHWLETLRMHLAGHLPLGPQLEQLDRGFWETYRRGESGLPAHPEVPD
- log2 fold change [4]: 0.114
- log2 fold change [5]: -0.088
- log2 fold change [2]: 0.133
- log2 fold change [3]: -0.002
- log2 fold change [6]: 0.029
- log2 fold change [7]: 0.068
- log2 fold change [8]: -0.05
- log2 fold change (IRAK-1-4 Inhibitor I): 0.06

Target: MDM1 (UniProt Q8TC05)
UniProt Q8TC05, sequence (Q8TC05 whole entry, looked up): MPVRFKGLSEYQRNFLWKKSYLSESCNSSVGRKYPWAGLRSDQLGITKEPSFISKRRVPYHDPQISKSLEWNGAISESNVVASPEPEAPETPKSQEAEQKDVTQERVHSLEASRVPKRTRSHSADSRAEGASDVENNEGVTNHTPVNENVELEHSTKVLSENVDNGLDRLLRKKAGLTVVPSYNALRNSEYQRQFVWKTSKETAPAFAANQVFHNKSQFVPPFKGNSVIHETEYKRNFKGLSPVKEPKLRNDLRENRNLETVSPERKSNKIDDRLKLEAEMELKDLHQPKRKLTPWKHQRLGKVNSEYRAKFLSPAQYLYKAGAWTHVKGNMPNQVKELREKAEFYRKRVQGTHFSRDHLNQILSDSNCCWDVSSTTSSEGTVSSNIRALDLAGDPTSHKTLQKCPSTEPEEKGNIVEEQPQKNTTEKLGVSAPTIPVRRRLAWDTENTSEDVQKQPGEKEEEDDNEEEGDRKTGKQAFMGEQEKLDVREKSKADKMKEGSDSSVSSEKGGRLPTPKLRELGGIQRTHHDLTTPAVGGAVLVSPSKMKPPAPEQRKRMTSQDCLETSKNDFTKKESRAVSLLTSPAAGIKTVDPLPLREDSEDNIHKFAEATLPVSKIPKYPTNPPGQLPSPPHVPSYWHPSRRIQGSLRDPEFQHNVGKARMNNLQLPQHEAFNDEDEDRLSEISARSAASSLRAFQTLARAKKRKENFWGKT
- log2 fold change (erlotinib): -0.018
- log2 fold change [4]: -0.105
- log2 fold change [1]: -0.036
- log2 fold change [5]: -0.066
- log2 fold change [3]: -0.054
- log2 fold change [6]: -0.041
- log2 fold change [7]: -0.05
- log2 fold change [8]: -0.075
- log2 fold change (IRAK-1-4 Inhibitor I): -0.043

Target: KLC1 isoform 10 (UniProt Q07866)
- log2 fold change (erlotinib): 0.071
- log2 fold change [1]: -0.165
- log2 fold change [2]: 0.122
- log2 fold change [7]: 0.241
- log2 fold change [8]: -0.337

Target: KIFC3 isoform 6 (UniProt Q9BVG8)
- log2 fold change (erlotinib): 0.091
- log2 fold change [4]: 0.069
- log2 fold change [1]: 0.14
- log2 fold change [5]: 0.004
- log2 fold change [2]: 0.076
- log2 fold change [6]: -0.077
- log2 fold change [7]: -0.103
- log2 fold change [8]: 0.158

Target: LYN isoform 2 (UniProt P07948)
- log2 fold change (erlotinib): -0.161
- log2 fold change [1]: -0.093
- log2 fold change [3]: 0.132
- log2 fold change [7]: -0.035
- log2 fold change [8]: -0.385
- log2 fold change (IRAK-1-4 Inhibitor I): 0.493

Target: MPDZ (UniProt O75970)
- log2 fold change (erlotinib): -0.017
- log2 fold change [4]: -0.061
- log2 fold change [1]: -0.095
- log2 fold change [5]: -0.273
- log2 fold change [3]: -0.091
- log2 fold change [6]: 0.004
- log2 fold change [7]: -0.099
- log2 fold change [8]: 0.108
- log2 fold change (IRAK-1-4 Inhibitor I): 0.149

Target: MME (UniProt P08473)
- log2 fold change (erlotinib): 0
- log2 fold change [1]: 0.052
- log2 fold change [2]: -0.067
- log2 fold change [3]: 0.011
- log2 fold change (IRAK-1-4 Inhibitor I): 0.095

Target: MAPKAP1 (UniProt Q9BPZ7)
UniProt Q9BPZ7, sequence (Q9BPZ7 whole entry, looked up): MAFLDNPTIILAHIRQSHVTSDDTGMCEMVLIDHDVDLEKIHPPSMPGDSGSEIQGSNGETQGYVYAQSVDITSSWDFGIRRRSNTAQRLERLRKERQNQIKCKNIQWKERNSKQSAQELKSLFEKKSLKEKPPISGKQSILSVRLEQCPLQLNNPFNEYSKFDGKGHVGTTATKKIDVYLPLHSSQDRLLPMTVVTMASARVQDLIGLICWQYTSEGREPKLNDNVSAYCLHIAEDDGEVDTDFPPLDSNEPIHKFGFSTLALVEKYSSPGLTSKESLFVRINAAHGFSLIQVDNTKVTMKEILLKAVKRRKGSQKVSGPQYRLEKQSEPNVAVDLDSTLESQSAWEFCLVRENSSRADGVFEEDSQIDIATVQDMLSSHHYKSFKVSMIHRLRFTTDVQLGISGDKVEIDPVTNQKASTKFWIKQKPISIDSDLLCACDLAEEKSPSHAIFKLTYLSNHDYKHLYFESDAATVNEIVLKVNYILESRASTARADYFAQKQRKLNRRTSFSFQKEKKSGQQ
- log2 fold change (erlotinib): -0.091
- log2 fold change [1]: -0.059
- log2 fold change [3]: 0.062
- log2 fold change [7]: 0.141
- log2 fold change [8]: -0.181
- log2 fold change (IRAK-1-4 Inhibitor I): -0.19

Source: the supplement of paper PMC10849652
